From PubChem BioAssay
The list is not random: actives were taken first. Their share in the collection is about 2.4%.
D2 PAM-1 – Beta-Arrestin HTS for Positive Allosteric Modulators of the Human D2 Dopamine Receptor: Potentiators; DiscoveRx D2 beta-arrestin cells, luminescence, 90 min; 100% = 57 uM dopamine signal; potentiation, % (test concentration not listed); 0.23% of 360,000 active; AID 624464, 2012; in the data active = potentiation above about 50%
Target sequence (P14416 whole entry, looked up): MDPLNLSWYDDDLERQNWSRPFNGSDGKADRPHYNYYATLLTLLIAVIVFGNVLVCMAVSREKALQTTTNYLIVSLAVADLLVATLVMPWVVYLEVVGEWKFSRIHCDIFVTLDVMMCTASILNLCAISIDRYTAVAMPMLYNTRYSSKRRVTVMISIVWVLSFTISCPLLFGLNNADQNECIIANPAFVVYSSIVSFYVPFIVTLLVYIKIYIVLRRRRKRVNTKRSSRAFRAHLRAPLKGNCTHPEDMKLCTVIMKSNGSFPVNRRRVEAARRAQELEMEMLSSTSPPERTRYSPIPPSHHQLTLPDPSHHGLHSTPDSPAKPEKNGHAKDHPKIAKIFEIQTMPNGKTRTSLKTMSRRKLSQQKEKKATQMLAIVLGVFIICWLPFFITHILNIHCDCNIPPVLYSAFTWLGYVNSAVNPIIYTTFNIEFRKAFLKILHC
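PathHunter beta-arrestin assay in DiscoveRx D2 cells. Compounds were added with an EC20 of dopamine (50 nM final) for 90 min at 37 deg C. Luminescence was read 1 h after detection reagent, with 57 uM dopamine as the EC100 control.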
D2 antagonist – HTS Assay for Allosteric Antagonists of the Human D2 Dopamine Receptor: Primary Screen for Antagonists. HEK293 TREx D2 cells, calcium flux, dopamine EC80. inhibition, % at 10 µM. 2% of 340,000 active; in the data active = inhibition above about 30%; inactive = below that, where a call was filed; note: 0% is about no effect
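Antagonism is scored as inhibition of an EC80 dopamine-evoked calcium signal in a force-coupled, tetracycline-inducible HEK293 T-REx D2 line, with compound present 180 s before agonist.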
D2 ag-1 – HTS Assay for Allosteric Agonists of the Human D2 Dopamine Receptor: Primary Screen for Agonists; HEK293 T-REx D2 cells, calcium flux agonist mode; activation, % at 2 µM; 0.53% of 340,000 active; AID 485358, 2010;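 active = activation over 3 SD above normal in the single-dose calcium agonist read, cut at about 30% in these data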; note: 0% is about no effect
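Agonism is scored from calcium flux in a force-coupled, inducible HEK293 cell line expressing D2, read kinetically for 180 s after compound addition against dopamine controls.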
D2 ag-2 – Beta-Arrestin HTS for Positive Allosteric Modulators of the Human D2 Dopamine Receptor: Agonists; D(2) dopamine receptor (Homo sapiens), P14416; DiscoveRx PathHunter D2 beta-arrestin, luminescence, 90 min; 100% = 57 uM dopamine signal; activation, % (test concentration not listed); 0.084% of 360,000 active; AID 624465, 2012; in the data active = activation above about 40%
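DiscoveRx PathHunter D2 beta-arrestin cells (2,100/well) attached overnight, then compound-stimulated 90 min at 37 C in HBSS/10 mM HEPES/0.1% Tween-20 buffer; beta-galactosidase complementation read by luminescence after 1 h at ambient temperature. Dopamine 57 uM final (EC100) as control.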
D2 PAM-2 – HTS Assay for Positive Allosteric Modulators of the Human D2 Dopamine Receptor: Primary Screen for Potentiators | D(2) dopamine receptor (Homo sapiens), P14416 | HEK293 T-REx D2, calcium flux, EC20 dopamine potentiation | potentiation, % at 10 µM | 0.34% of 340,000 active;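 active = potentiation over 3 SD above the plate norm, cut at about 30% in these data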; note: 0% is about no effect
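Calcium flux readout, no-wash dye, 1 read/s. Inducible HEK293 Trex D2 line, overnight 30 C. Compound alone 180 s (agonist flags), then EC20 dopamine, another 180 s to score potentiation.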
* hit, by the source's call; / = not tested or not shown.

SMILES	D2 PAM-1	D2 antagonist	D2 ag-1	D2 ag-2	D2 PAM-2
CC(=O)Nc1ccc(N=Cc2c(O)c(C(=O)Nc3ccccc3)cc3ccccc23)cc1	0.8	18.8	64.8*	9.1	-18.6
C(=N\Nc1nc(-c2ccccc2)cs1)/c1cccs1	62.9*	-10.6	-1.2	12.6	5.4
Cc1ccc(NC(=O)Nc2nc(-c3ccc(C)s3)cs2)cc1	-0.3	-11.0	0.9	2.7	45.3*
COc1cc(OC)cc(C(=O)N/N=C/c2ccc(OC)c(COc3ccc(F)cc3)c2)c1	-2.6	34.2*	0.8	4.3	-14.2
CC(=O)NC12CC3CC(C1)CC(C(=O)OCC(=O)Nc1c(F)cccc1F)(C3)C2	-6.8	37.0*	0.2	1.5	-5.9
CC1(C)Cc2c(c(N3CCOCC3)nc3sc(C#N)c(N)c23)CS1	2.7	38.1*	-0.3	-3.5	13.8
Cc1ccc(C)c(NS(=O)(=O)c2ccc(OCC(=O)N3CCOCC3)cc2)c1	-7.7	32.3*	-0.2	-3.8	-2.6
O=C(Cn1c(=O)n(-c2ccc(F)cc2)c(=O)c2sc3ccccc3c21)N1CCCC1	/	/	/	/	1.0
COc1cc2[nH]c(=S)nc(NCc3ccc(C)cc3)c2cc1OC	-10.8	40.6*	-0.1	1.3	-4.8
CC1CCCCC1NC(=O)CN1CCN(Cc2ccccc2Cl)C1=O (stereo not given)	-9.5	4.0	0.9	-3.5	12.3
Cc1ccc(-n2c(=O)c3c(c4cc(C)ccc4n3C)n(CC(=O)NCc3ccccc3Cl)c2=O)cc1	/	/	-0.1	/	14.1
COc1ccc(C(CNC(=O)c2ccc(OCc3csc(C)n3)cc2)N2CCCC2)cc1 (stereo not given)	-25.3	/	/	-1.8	/
CC(C)CC1=NN2C(=N)/C(=C\c3coc4ccccc4c3=O)C(=O)N=C2S1	4.3	-4.5	13.2	3.5	2.3
CN(c1ccc(OCC(=O)N2CCOCC2)cc1)S(=O)(=O)c1ccc(Cl)cc1	-2.1	35.4*	-0.2	-0.6	-9.7
CCOc1ccc(Br)cc1S(=O)(=O)N1CCCC1	-2.9	53.6*	-0.3	-0.4	0.2
Cc1ccc(CSc2ccc(S(=O)(=O)N3CCCC3)cn2)cc1	-0.1	7.6	-1.5	-3.3	6.3
COc1ccccc1-c1nn(-c2ccccc2)cc1C(=O)NCC(c1ccco1)N1CCCC1 (stereo not given)	-4.4	40.4*	0.3	-2.6	-27.1
CCCC(C)c1nnc(NC(=O)CS(=O)(=O)Cc2ccccc2)s1 (stereo not given)	8.7	-2.2	-0.5	1.8	30.2*
Cc1ccc(NC(=O)CS(=O)(=O)c2cn(C)c3ccccc23)c(C)c1	-5.3	16.3	-1.2	-0.8	7.9
O=S(=O)(c1ccc2ccccc2c1)N1CCOCC1	-5.4	-3.6	1.2	1.0	25.4
Cc1cccc(CCN2C(Nc3ccccc3)=NC[C@@H]2CC(C)C)c1	-16.3	69.9*	59.5*	-2.3	-25.4
COC(=O)CS(=O)(=O)c1ccsc1C(=O)Nc1ccc(F)cc1	-8.1	38.3*	0.4	3.5	7.2
CCCc1cc(=O)[nH]c(SCC(=O)NC(=O)NC2CCCC2)n1	-14.5	32.1*	0.6	1.2	-14.5
Cn1nnnc1SCCCNCc1cc(Br)ccc1OCc1ccccc1	/	/	-0.8	/	-20.0
Cc1cc(C)cc(NC(=O)CCC(=O)Nc2nnc(C(C)C)s2)c1	-28.1	33.2*	0.1	-4.2	-20.8
SMILES	D2 PAM-1	D2 antagonist	D2 ag-1	D2 ag-2	D2 PAM-2
CN1/C(=C\C(=O)c2cncc(Br)c2)C(C)(C)c2ccccc21	-25.1	-8.7	-1.1	-2.4	-5.8
O=C(CN1CCCC1)Nc1cc(C(F)(F)F)ccc1Cl	-12.6	81.9*	-2.5	-5.6	-19.7
CC1(C)Cc2c(ccc3ccccc23)/C(=C/C(=O)N2CCCCC2)N1	-5.9	32.7*	0.2	-3.7	18.8
COc1ccccc1NC(=O)CSc1nnc(-c2ccco2)n1N	-13.4	33.9*	0.3	-2.6	-9.8
CCCNC(=S)N1CCC(C(=O)c2ccc(F)cc2)CC1	-1.9	9.8	0.7	-0.7	34.7*
Cc1ccc(N2CCN(C(=O)Nc3cn(CC(C)C)c(=O)c4ccccc34)CC2)c(C)c1	/	/	-1.8	/	2.1
Cc1cc(=O)n(CC(=O)N2CCN(c3ccc(F)cc3)CC2)c2c1c(C)nn2C	/	/	0.9	/	-7.2
COc1ccc(CN2Cc3cccc4c3[C@@H](CC2=O)[C@H](O)[C@H](O)C4)cc1	0.1	-17.9	-0.5	-1.3	-3.9
C#CC1(NC(=S)Nc2cccc(OC)c2)CCCCC1	-2.2	/	/	-3.8	/
CCN(CC(=O)Nc1ccc(NC(C)=O)cc1)C(=O)/C=C/c1ccco1	4.6	-2.0	1.3	-1.1	0.8
COC(=O)c1ccccc1NC(=O)N1CCN(C/C=C/c2ccccc2)CC1	-10.5	35.2*	0.1	2.2	-6.9
CCN(CC)CCNC(=O)c1c(C)oc2ncnc(N3CCOCC3)c12	/	/	/	/	-12.0
Cc1sc2ncnc(OCC(=O)N3CC(=O)Nc4ccccc43)c2c1C	-8.3	-1.2	-0.7	-1.6	31.5*
COc1cc(NC(=O)CSc2ccc(-c3sc(-c4ccccc4)nc3C)nn2)cc(OC)c1	/	/	-0.1	/	-0.4
CC(Sc1nnc(-c2ccccc2F)n1C1CC1)C(=O)N1CCCC1 (stereo not given)	-1.9	-6.6	0.5	-3.0	6.4
CCOC(=O)c1cccc(NC(=O)c2cc3c(Cl)nc4ccc(C)cc4c3s2)c1	/	/	-1.0	/	14.4
O=S1(=O)CCC(NS(=O)(=O)c2cccc3cccnc23)C1 (stereo not given)	12.1	-7.6	-1.4	-1.1	34.2*
CNC(=S)N1N=C(c2ccc(OC)cc2)CC1c1ccc(Cl)cc1Cl (stereo not given)	0.4	15.2	0.2	0.6	-3.5
CCOC(=O)/C(=C/C=C1\Sc2ccccc2N1CC)C(C)=O	-2.1	1.0	35.0*	-3.9	1.4
